# Reference: PubChem BioAssay (NCATS)
# Results filed as inconclusive are left out. A number with no mark means an inactive call. Activity calls are given as the source filed them. The call rests on the fitted dose curve; in most records, active means well fitted activation curve with a large enough effect in the repeat runs; inconclusive means weak or mixed curves; inactive means flat fitted curve, though single readings scatter.
# Assay: qHTS assay for small molecule agonists of the antioxidant response element (ARE) signaling pathway measured by Nrf2-dependant transcriptional activity (AID 720636); further: % of control where 0% means no effect
# Settings: ARE-luc HepG2, Nrf2 luciferase reporter, 16 h; series mostly up to 92.4 µM; activation: at the top concentration
# Text: National Center for Advancing Translational Sciences [NCATS] NIH Chemical Genomics Center [NCGC] U.S. Environmental Protection Agency [EPA] National Institutes of Environmental Health Sciences [NIEHS] National Toxicology Program [NTP] Assay Overview: The antioxidant response element (ARE) signaling pathway plays an important role in the cellular anti-oxidant defense. Exposure to stressors which are exogenous like ionizing radiations, chemicals, U-V light, and endogenous like cell signaling, metabolic processes or inflammation, reactive oxygen species (ROS), can induce oxidative stress in the cells. Oxidative stress has been implicated in the pathogenesis of a variety of diseases ranging from cancer to neurodegeneration. ARE-luc HepG2 cell line (Simmons et al., Current Chemical Genomics, 5:1-12, 2011) has been used for identifying the chemicals that induce oxidative stress. The cell line has an Nrf2-responsive luciferase reporter gene that has been engineered to measure Nrf2-dependant transcriptional activity.
# Assay Protocol Summary: For measuring ARE induction; 2,000 ARE-luc HepG2 cells in 5 uL of assay medium containing 1% dialyzed FBS per well were dispensed into white wall/solid bottom 1536-well plates using a Flying Reagent Dispenser (FRD) (Aurora Discovery). The assay plates were incubated for 6 hr at 37 C to allow cell attachment to the well bottom, followed by the transfer of 23 nL compound or DMSO vehicle by a pin tool (Kalypsys). The plates were incubated for 16 hr at 37 C and 5% CO2, followed by the addition of 5 uL of ONE-GloTM luciferase reagent (Promega) into each well using FRD. After 30 min room temperature incubation, plates were read on a ViewLux plate reader (PerkinElmer).
SMILES,activation,outcome
O=C(O)/C=C/C(=O)O,-0.779%,
Clc1ccccn1,-0.735%,
FC(F)(F)c1cccc(Cl)c1,-0.243%,
O=[N+]([O-])c1cc(C(F)(F)F)ccc1Cl,-1.69%,
CCCCC(C=O)CC (stereo not given),-0.926%,
O=[N+]([O-])c1ccc(CCO)cc1,-0.715%,
CCC(C)O (stereo not given),-0.625%,
CC(C)CCOC(=O)/C=C/c1ccccc1,0.335%,
Cc1cc(C)cc(O)c1,-0.298%,
O=C(Cl)c1cccc([N+](=O)[O-])c1,-0.259%,
Cc1cccc(C(=O)O)c1,0.537%,
CCN(CC)c1cccc(O)c1,-0.895%,
Cc1c(C(=O)O)cccc1[N+](=O)[O-],-0.711%,
CC(C)=CCl,-1.69%,
Nc1cc(Cl)c(N)c(Cl)c1,,inactive
C(=C/c1ccccc1)/c1ccccc1,-0.704%,
CC(C)CO,-1.2%,
O=C1CCCCC1,-0.797%,
Cc1ccc(C(C)(C)C)cc1,-0.918%,
NC(=O)c1cccc([N+](=O)[O-])c1,0.463%,

SMILES,activation,outcome
CCCCCCC=O,-0.917%,
ClCCl,-1.51%,
O=c1[nH][nH]c(=O)c2cc([N+](=O)[O-])ccc12,-1.34%,
O=C(Cl)c1c(Cl)cccc1Cl,-1.35%,
CCOc1ccc(NC(C)=O)cc1N,1.56%,
C=C(C)C(=O)OCC(C)C,-1.76%,
NC(=S)NNC(N)=S,,inactive
CN(C)c1cccc(O)c1,0.0071%,
CCCCC(=O)N(C)C,0.11%,
O=C(O)c1ccccc1[N+](=O)[O-],-0.0268%,
O=C(O)c1ccc(Cl)cc1Cl,-1.66%,
C=CCCCCCCC=C,0.634%,
C1COC1,-1.59%,
CCN(Cc1ccccc1)c1ccccc1,-0.513%,
Cc1ccc(C#N)cc1,-0.451%,
O=C(O)c1cc(Cl)cc(Cl)c1,-1.02%,
CC(C)(c1cc(Br)c(OCC(Br)CBr)c(Br)c1)c1cc(Br)c(OCC(Br)CBr)c(Br)c1 (stereo not given),-1.21%,
CC(=O)Nc1cccc(N)c1,-0.951%,
c1ccc2[nH]cnc2c1,1.19%,
NCCCCCCN,0.511%,
